From PubChem BioAssay (EPA / NIEHS) come the findings set out here.

Inconclusive results are not listed. Where a structure was tested more than once in an assay, its records may differ in their call. The source made the active and inactive calls. The calls were made as follows, unless noted: active = hit-call score of the fitted dose curve at least 0.9, where 1 is the maximum; inactive = score below 0.9.

The target in experiment [1] is Estrogen receptor (Homo sapiens) (UniProt P03372). Put plainly: OT_ERa_GFPERaERE_0120: Odyssey Thera (OT) 2-hour HeLa Transcription Induction Assay for Estrogen Receptor (AID 2283382; active = hit-call score of the fitted dose curve at least 0.9, where 1 is the maximum). In outline: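 Measures ESR1 pathway reporter gain-of-signal in HeLa cells after a 2-hour treatment, detected as fluorescent protein induction by microscopy, DMSO as baseline.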
For experiment [2], the target named is Peroxisome proliferator-activated receptor gamma (Homo sapiens) (UniProt P37231). Put plainly: OT_PPARg_PPARgSRC1_0480: Odyssey Thera (OT) 8-hour Protein-Complementation Assay for Peroxisome Proliferator-activated Receptor Gamma / SRC-1 Co-activator (AID 2283387; active = hit-call score of the fitted dose curve at least 0.9, where 1 is the maximum;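 also: nuclear to cytoplasmic split Venus YFP fluorescence ratio reporting PPARg SRC-1 interaction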). In outline:
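HEK293T transiently transfected with PPARg and SRC-1 fused to Venus YFP fragments, compounds 8 h at 37C. Fixed, Draq5-stained cells imaged; nuclear/cytoplasmic 488 nm fluorescence ratio over at least 350 cells per image; gain fitted versus DMSO.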

Experiment [3] shares this target. Put plainly: OT_PPARg_PPARgSRC1_1440: Odyssey Thera (OT) 24-hour Protein-Complementation Assay for Peroxisome Proliferator-activated Receptor Gamma/ SRC-1 Co-activator (AID 2283388; active = hit-call score of the fitted dose curve at least 0.9, where 1 is the maximum). In outline:
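Protein-fragment complementation between PPARg and coactivator SRC-1 was measured by fluorescence imaging in transiently transfected HEK293T cells after 24 h treatment. Signal was quantified as N/C ratio in the 488 nm channel, with DMSO as negative control.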

Read-out in experiment [4]: Tumor necrosis factor receptor superfamily member 6 (Homo sapiens) (UniProt P25445)
Put plainly: LTEA_HepaRG_FAS: Life Technologies and Expression Analysis (LTEA) Assay for Fas cell surface death receptor (FAS) using HepaRG (AID 2283447). Conditions: mRNA level, 48 h; actives raise or lower the signal. In outline: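 Differentiated human HepaRG cells, pre-cultured 48 h, were exposed in duplicate for 48 h to 8-point half-log concentrations (top 100 uM, 0.5% DMSO) in serum-free induction medium; FAS mRNA measured by qRT-PCR, normalized to ACTB/GAPDH/POLR2A, bidirectional fit versus DMSO.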

Read-out in experiment [5]: Fatty acid synthase (Homo sapiens) (UniProt P49327)
Put plainly: LTEA_HepaRG_FASN: Life Technologies and Expression Analysis (LTEA) Assay for Fatty Acid Synthase (FASN) using HepaRG (AID 2283448). Conditions: mRNA level, 48 h; actives raise or lower the signal. In outline:
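Transcript-level assay: HepaRG liver cells are treated for 48 h across an eight-point range topping at 100 uM, and FASN mRNA, normalized to three housekeeping genes, is compared with DMSO controls in both directions.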

Read-out in experiment [6]: Cyclin D2 (CCND2), CCND2 (gene 894)
As to the kind of experiment: LTEA_HepaRG_CCND2: Life Technologies and Expression Analysis (LTEA) Assay for Cyclin D2 (CCND2) using HepaRG (AID 2283449).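 Also: CCND2 transcript measured by TaqMan qRT-PCR and normalised to three housekeeping genes.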 Conditions: mRNA level, 48 h; actives raise or lower the signal. In outline: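 Differentiated human HepaRG cells were exposed for 48 h in serum-free induction medium to eight half-log concentrations topping at 100 uM (0.5% DMSO vehicle). CCND2 mRNA was quantified by TaqMan qRT-PCR, normalised to ACTB, GAPDH and POLR2A, and fitted bidirectionally against DMSO.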

Read-out in experiment [7]: Cyclin Dependent Kinase Inhibitor 1A (CDKN1A), CDKN1A (gene 1026)
As to the kind of experiment: LTEA_HepaRG_CDKN1A: Life Technologies and Expression Analysis (LTEA) Assay for Cyclin Dependent Kinase Inhibitor 1A (CDKN1A) using HepaRG (AID 2283450). Conditions: mRNA level, 48 h; actives raise or lower the signal. In outline:
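Read-out is CDKN1A mRNA by TaqMan qRT-PCR, normalized to three housekeeping genes and fitted in both directions against the DMSO baseline. Human HepaRG cells were treated 48 h with test chemicals up to 100 uM in half-log steps, 0.5% DMSO.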

Read-out in experiment [8]: Cyclin D1 (CCND1), CCND1 (gene 595)
As to the kind of experiment: LTEA_HepaRG_CCND1: Life Technologies and Expression Analysis (LTEA) Assay for Cyclin D1 (CCND1) using HepaRG (AID 2283451).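 As to AC50: TaqMan qRT-PCR transcript level normalised to ACTB GAPDH and POLR2A housekeeping genes.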 Conditions: mRNA level, 48 h; actives raise or lower the signal. Summed up: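 HepaRG plated 48 h, medium switched to serum-free induction medium, chemicals added in duplicate (top 100 uM, half-log steps, 0.5% DMSO) for 48 h, cells lysed, RNA measured by TaqMan qRT-PCR.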

Experiment [9] deals with Bile acid receptor (Homo sapiens) (UniProt Q96RI1). Put plainly: OT_FXR_FXRSRC1_0480: Odyssey Thera (OT) 8-hour HEK293T Protein-Complementation Assay for Farnesoid X receptor/SRC-1 Co-activator (AID 2283383; active = hit-call score of the fitted dose curve at least 0.9, where 1 is the maximum). Summed up: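 Co-activator recruitment to FXR was measured in living HEK293T cells, where interaction of the two fused partners restored an active fluorescent reporter. Signal gain after 8 h treatment was referenced to DMSO.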

Experiment [10] shares this target. Put plainly: OT_FXR_FXRSRC1_1440: Odyssey Thera (OT) 24-hour HEK293T Protein-Complementation Assay for Farnesoid X receptor/SRC-1 Co-activator (AID 2283384; active = hit-call score of the fitted dose curve at least 0.9, where 1 is the maximum). In outline: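 Cell-based binding reporter: interaction of FXR with SRC-1 brings reporter fragments together, giving a fluorescence signal read 24 h after dosing of HEK293T cells.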
Experiment [11] is described as follows: CEETOX_H295R_OHPREG: CeeTox H295R High-throughput Steroidogenesis Assay for OH-Pregnenolone (OHPREG) (AID 2283434). Conditions: actives raise or lower the signal. Summed up:
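Human adrenal H295R cells were prestimulated 48 h with 10 uM forskolin, then exposed 48 h to chemical in 0.1% DMSO. Medium 17alpha-hydroxypregnenolone was quantified by HPLC-MS/MS after MTBE extraction; bidirectional fitting versus DMSO baseline.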

The nature of experiment [12]: CEETOX_H295R_11DCORT: CeeTox H295R High-throughput Steroidogenesis Assay for 11-Deoxycortisol (11DCORT) (AID 2283432). Conditions: actives raise or lower the signal. Summed up: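 H295R cells prestimulated 48 h with 10 uM forskolin, then exposed 48 h to chemical in 0.1% DMSO. 11-Deoxycortisol in medium quantified by HPLC-MS/MS after MTBE extraction; bidirectional fit versus DMSO. MTT viability read in same wells.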

Experiment [13] in a line: CEETOX_H295R_OHPROG: CeeTox H295R High-throughput Steroidogenesis Assay for OH-Progesterone (OHPROG) (AID 2283435). Conditions: actives raise or lower the signal. Summed up: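 Secreted 17alpha-hydroxyprogesterone is read by tandem MS from media of forskolin-primed H295R cells dosed with chemical for 48 h. Activity is fitted in both directions against DMSO baseline; cytotoxic concentrations are re-tested diluted.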

Experiment [14] in a line: CEETOX_H295R_CORTIC: CeeTox H295R High-throughput Steroidogenesis Assay for Corticosterone (CORTIC) (AID 2283437).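 Also: corticosterone secreted into medium quantified by mass spectrometry.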 Conditions: actives raise or lower the signal. In outline:
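H295R cells were prestimulated 48 h with 10 uM forskolin, then exposed 48 h to test chemical in 0.1% DMSO. Medium corticosterone was MTBE-extracted and quantified by HPLC-MS/MS; bidirectional fit versus DMSO baseline.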

Experiment [15] is described as follows: CEETOX_H295R_CORTISOL: CeeTox H295R High-throughput Steroidogenesis Assay for Cortisol (AID 2283438).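 Also: cortisol secreted into medium quantified by LC-MS/MS.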 Conditions: actives raise or lower the signal. Summed up: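 Human adrenocortical H295R cells (passage ≤10) received test chemicals for 48 h after forskolin priming. Secreted cortisol was measured by LC-MS/MS.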
Experiment [16] in a line: CEETOX_H295R_DOC: CeeTox H295R High-throughput Steroidogenesis Assay for DOC (AID 2283439). Conditions: actives raise or lower the signal. In outline: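 Secreted DOC was quantified from H295R media by HPLC-MS/MS after 48 h chemical exposure following 48 h forskolin (10 uM) prestimulation. Values were fitted in both directions relative to DMSO, the negative control and baseline.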

Experiment [17] is described as follows: CEETOX_H295R_PROG: CeeTox H295R High-throughput Steroidogenesis Assay for Progesterone (PROG) (AID 2283442). Conditions: actives raise or lower the signal. Summed up:
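Steps: seed H295R cells and let them adhere overnight; prime 48 h with 10 uM forskolin; dose with compound in DMSO at 0.1% final for 48 h; extract medium steroids with MTBE; measure progesterone by LC-MS/MS. MTT viability was run in the same wells.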

Experiment [18] is described as follows: CEETOX_H295R_ESTRADIOL: CeeTox H295R High-throughput Steroidogenesis Assay for Estradiol (AID 2283440).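 Also: estradiol secreted into medium quantified by LC-MS/MS after dansyl derivatisation.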 Conditions: actives raise or lower the signal. In outline:
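Estradiol secreted into the medium was measured by tandem mass spectrometry after liquid-liquid extraction and dansylation. Human H295R cells had been forskolin-primed (10 uM, 48 h) before a 48 h chemical exposure with 0.1% DMSO.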

Experiment [19] is described as follows: CEETOX_H295R_ESTRONE: CeeTox H295R High-throughput Steroidogenesis Assay for Estrone (AID 2283441).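 Also: estrone secreted into medium measured by LC-MS/MS after dansyl derivatization.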 Conditions: actives raise or lower the signal. In outline: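 H295R cells; 48 h forskolin (10 uM) prestimulation; 48 h compound exposure, 0.1% DMSO final. Medium estrone: MTBE extraction, dansyl derivatization, HPLC-MS/MS. Bidirectional fit vs DMSO.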

Chain of Peroxisome proliferator-activated receptor gamma (Homo sapiens) (P37231 whole entry, looked up, the tested form may be a part): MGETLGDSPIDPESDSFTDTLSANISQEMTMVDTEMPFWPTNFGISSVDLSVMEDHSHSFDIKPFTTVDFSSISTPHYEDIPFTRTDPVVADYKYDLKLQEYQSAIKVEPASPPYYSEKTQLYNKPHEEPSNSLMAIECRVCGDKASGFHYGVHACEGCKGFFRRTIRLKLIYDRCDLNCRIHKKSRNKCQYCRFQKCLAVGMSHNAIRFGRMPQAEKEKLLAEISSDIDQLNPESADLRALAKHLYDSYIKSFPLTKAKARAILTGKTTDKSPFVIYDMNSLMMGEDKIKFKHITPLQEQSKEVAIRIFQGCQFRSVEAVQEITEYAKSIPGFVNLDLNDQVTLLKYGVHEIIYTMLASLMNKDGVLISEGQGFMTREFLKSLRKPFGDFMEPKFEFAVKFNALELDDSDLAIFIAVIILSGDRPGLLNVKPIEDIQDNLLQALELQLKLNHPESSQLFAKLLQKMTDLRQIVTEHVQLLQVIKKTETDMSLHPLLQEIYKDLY
Chain of Estrogen receptor (Homo sapiens) (P03372 whole entry, looked up): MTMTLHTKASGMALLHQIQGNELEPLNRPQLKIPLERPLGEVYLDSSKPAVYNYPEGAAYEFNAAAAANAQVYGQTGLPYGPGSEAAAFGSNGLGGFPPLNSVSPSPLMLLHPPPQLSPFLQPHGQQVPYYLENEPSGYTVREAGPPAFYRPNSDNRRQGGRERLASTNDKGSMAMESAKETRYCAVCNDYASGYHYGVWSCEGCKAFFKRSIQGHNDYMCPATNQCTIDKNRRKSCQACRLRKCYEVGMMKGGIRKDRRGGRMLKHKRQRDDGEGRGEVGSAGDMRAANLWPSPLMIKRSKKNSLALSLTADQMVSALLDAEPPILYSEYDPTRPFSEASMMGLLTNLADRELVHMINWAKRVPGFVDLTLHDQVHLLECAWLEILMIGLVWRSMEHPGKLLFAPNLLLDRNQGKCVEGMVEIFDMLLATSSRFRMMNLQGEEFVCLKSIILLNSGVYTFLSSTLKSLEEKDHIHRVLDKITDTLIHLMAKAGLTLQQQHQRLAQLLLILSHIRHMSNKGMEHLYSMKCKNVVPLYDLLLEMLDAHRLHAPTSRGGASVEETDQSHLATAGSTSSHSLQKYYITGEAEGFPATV
Chain of Bile acid receptor (Homo sapiens) (Q96RI1 whole entry, looked up, the tested form may be a part): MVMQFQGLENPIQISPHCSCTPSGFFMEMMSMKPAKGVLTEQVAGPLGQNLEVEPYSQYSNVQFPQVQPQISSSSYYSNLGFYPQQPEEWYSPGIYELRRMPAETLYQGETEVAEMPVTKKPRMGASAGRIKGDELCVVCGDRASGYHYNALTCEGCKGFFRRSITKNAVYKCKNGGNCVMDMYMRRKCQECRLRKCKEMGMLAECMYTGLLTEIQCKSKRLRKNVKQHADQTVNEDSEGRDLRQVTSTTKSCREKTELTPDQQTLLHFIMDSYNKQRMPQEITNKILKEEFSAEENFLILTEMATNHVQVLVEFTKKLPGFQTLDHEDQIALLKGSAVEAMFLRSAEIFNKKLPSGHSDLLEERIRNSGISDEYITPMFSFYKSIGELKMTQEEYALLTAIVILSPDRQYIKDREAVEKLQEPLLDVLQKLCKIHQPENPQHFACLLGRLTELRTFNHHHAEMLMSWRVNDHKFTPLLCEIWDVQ
Chain of Fatty acid synthase (Homo sapiens) (P49327 whole entry, looked up): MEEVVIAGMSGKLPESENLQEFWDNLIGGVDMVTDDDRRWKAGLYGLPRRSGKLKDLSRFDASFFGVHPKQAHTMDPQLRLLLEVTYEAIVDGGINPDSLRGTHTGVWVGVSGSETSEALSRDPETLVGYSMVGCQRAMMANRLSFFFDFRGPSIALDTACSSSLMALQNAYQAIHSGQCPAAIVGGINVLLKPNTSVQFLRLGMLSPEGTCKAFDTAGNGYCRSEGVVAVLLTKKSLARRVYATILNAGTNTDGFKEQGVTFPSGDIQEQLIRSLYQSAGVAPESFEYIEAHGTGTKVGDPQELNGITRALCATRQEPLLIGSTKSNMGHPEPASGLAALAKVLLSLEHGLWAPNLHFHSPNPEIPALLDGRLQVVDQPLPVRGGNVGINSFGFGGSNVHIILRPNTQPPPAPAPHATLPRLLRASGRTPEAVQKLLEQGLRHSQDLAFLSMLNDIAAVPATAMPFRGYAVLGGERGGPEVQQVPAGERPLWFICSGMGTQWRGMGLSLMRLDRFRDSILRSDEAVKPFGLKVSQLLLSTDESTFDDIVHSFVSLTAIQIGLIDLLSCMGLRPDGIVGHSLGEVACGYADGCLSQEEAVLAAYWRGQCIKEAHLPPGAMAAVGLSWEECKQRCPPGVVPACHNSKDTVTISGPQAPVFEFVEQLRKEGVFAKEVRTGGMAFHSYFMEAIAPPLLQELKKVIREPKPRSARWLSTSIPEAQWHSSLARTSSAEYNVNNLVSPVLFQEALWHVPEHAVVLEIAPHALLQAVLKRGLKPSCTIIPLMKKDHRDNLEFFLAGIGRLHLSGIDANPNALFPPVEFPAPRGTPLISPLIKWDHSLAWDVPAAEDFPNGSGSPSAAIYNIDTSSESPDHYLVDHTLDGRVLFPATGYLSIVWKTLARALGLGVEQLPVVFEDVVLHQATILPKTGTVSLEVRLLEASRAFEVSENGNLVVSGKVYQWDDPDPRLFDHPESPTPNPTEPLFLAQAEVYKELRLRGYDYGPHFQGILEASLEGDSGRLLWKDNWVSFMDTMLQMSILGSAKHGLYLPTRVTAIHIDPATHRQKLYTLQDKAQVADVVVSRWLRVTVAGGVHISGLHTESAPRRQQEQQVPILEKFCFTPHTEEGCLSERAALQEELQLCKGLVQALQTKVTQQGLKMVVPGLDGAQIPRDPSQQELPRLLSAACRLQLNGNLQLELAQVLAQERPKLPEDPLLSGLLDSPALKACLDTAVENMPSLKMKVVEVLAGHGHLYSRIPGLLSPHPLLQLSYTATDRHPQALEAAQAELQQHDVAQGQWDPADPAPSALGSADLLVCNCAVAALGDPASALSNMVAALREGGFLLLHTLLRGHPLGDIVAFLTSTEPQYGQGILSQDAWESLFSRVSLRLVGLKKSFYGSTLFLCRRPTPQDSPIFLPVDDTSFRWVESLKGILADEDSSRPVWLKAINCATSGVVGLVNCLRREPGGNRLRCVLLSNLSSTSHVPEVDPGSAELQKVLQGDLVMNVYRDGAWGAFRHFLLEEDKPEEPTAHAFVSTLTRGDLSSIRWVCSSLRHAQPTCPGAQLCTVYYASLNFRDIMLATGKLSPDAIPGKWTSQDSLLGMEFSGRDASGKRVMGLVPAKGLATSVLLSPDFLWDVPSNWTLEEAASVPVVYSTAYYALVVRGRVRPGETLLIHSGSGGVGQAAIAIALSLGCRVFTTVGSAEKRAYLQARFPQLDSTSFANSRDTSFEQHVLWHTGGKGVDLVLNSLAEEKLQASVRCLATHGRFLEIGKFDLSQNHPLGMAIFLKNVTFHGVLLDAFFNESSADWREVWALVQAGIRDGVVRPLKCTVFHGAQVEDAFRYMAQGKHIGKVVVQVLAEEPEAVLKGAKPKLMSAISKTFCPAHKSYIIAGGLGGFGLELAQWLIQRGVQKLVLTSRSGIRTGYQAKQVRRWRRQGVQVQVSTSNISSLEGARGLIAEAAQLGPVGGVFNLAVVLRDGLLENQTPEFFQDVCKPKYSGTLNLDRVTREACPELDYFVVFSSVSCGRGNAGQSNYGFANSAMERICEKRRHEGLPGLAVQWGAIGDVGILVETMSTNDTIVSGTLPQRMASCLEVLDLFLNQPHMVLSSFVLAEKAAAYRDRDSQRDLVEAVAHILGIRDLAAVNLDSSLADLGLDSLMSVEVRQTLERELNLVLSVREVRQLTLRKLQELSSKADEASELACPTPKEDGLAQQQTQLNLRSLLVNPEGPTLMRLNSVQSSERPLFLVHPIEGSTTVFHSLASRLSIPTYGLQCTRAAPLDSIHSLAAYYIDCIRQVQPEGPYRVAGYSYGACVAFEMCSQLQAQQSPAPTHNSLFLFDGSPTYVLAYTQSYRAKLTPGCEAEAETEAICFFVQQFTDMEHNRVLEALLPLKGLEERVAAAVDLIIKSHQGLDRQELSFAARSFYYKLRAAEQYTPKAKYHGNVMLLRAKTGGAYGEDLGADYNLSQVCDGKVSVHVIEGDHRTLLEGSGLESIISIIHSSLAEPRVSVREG

One may read the AC50 as the concentration giving half of the maximal activity seen. Regarding `CCOC1Oc2ccc(OS(C)(=O)=O)cc2C1(C)C` (stereo not drawn), the AC50 is 53.4 µM (active) in [1], 87.1 µM (active) in experiment [7] and 76.1 µM (active) in [8]. Besides, the result in [2], in experiment [3], in experiment [4], in experiment [5] and in experiment [6] was inactive.
For `ClC1C(Cl)C(Cl)C(Cl)C(Cl)C1Cl` (stereo not drawn), the compound was called inactive in experiment [9], in experiment [10], in [2], in experiment [3], in experiment [4] and in experiment [5]. The result in [6], in [7] and in experiment [8] was inactive. Also, in experiment [11], the AC50 is 50 µM (active).
`CCC(C)(NC(=O)c1cc(Cl)c(C)c(Cl)c1)C(=O)CCl` (stereo not drawn): the results for the AC50 in experiment [1], in [4] and in experiment [8] were 45 µM (active), 92.4 µM (active) and 77.8 µM (active), respectively. Moreover, the outcome in experiment [2], in experiment [3], in [5], in experiment [6] and in [7] was inactive.
In the case of `O=C(O)C(F)(F)C(F)(F)C(F)(F)C(F)(F)C(F)(F)C(F)(F)C(F)(F)F`, the call in experiment [4], in [5], in experiment [6], in [7] and in experiment [8] was inactive.
As to `Oc1cc(Cl)ccc1Oc1ccc(Cl)cc1Cl`, the AC50 in experiment [9] is 11.9 µM (active); in experiment [10], 12 µM (active); in experiment [5] it was 69.9 µM (active); in experiment [8], 85.2 µM (active). Also, the outcome in [2], in [3], in [12], in experiment [11], in [13] and in experiment [14] was inactive. The compound was called inactive in experiment [15], in [16], in experiment [17], in [4], in experiment [5] and in experiment [6]. Further, the compound was called inactive in [7] and in [8].
Turning to `CNC(=O)Oc1ccccc1OC(C)C`, the result in experiment [1], in experiment [2], in [3], in experiment [12], in experiment [11] and in experiment [13] was inactive. Further, the result in [14], in [15], in experiment [16], in [18], in [19] and in [17] was inactive. The compound was classed as inactive in experiment [4], in [5], in [6], in experiment [7] and in experiment [8].
Regarding `O=C(O)COc1ccc(Cl)cc1Cl`, the compound was classed as inactive in [12], in experiment [11], in experiment [13], in [14], in experiment [15] and in experiment [16]. For the same compound, the outcome in experiment [17], in [4], in experiment [5], in experiment [6], in experiment [7] and in experiment [8] was inactive.
